Data as given in the supplement of paper PMC8371130.
Where a name gives a salt, the structure may show the parent alone.

System: HL-1
Test: relative cell viability (CellTiter-Glo) vs DMSO control (% of DMSO control); higher = more viable cells
Outline: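 In 384-well plates, 1000 HL-1 mouse atrial cardiomyocytes per well were plated with compounds at 40, 200, 1000 or 5000 nM in 0.01% DMSO. Hypoxia at 1% O2 for 48 h began one day later and was followed by 24 h of reoxygenation, with parallel plates held in normoxia. CellTiter-Glo luminescence gave cell viability relative to vehicle-treated control cells.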

[1] = oxygen condition: hypoxia 48 h (1% O2) + reoxygenation 24 h, 40 nM
[2] = oxygen condition: hypoxia 48 h (1% O2) + reoxygenation 24 h, 200 nM
[3] = oxygen condition: hypoxia 48 h (1% O2) + reoxygenation 24 h, 1000 nM
[4] = oxygen condition: hypoxia 48 h (1% O2) + reoxygenation 24 h, 5000 nM
[5] = oxygen condition: normoxia 72 h, 40 nM
[6] = oxygen condition: normoxia 72 h, 200 nM
[7] = oxygen condition: normoxia 72 h, 1000 nM
[8] = oxygen condition: normoxia 72 h, 5000 nM

Question: With `NC(N)=Nc1nc(CSCC/C(N)=N/S(N)(=O)=O)cs1` [Famotidine] as the compound, how does the relative cell viability [1] read?
Answer: 103

Question: What about the relative cell viability [2] of the same compound?
Answer: 101

Question: What about the relative cell viability [3] of the same compound?
Answer: 114

Question: What about the relative cell viability [4] of the same compound?
Answer: 120

Question: And the relative cell viability [5]?
Answer: 107

Question: And the relative cell viability [6]?
Answer: 101

Question: What about the relative cell viability [7] of the same compound?
Answer: 97.9

Question: What about the relative cell viability [8] of the same compound?
Answer: 108

Question: `O=c1oc2cc(O)ccc2s1` [Tioxolone] was tested. Which relative cell viability [1] did it give?
Answer: 106

Question: What about the relative cell viability [2] of the same compound?
Answer: 104

Question: And the relative cell viability [3]?
Answer: 108

Question: And the relative cell viability [4]?
Answer: 110

Question: What about the relative cell viability [5] of the same compound?
Answer: 107

Question: And the relative cell viability [6]?
Answer: 109

Question: And the relative cell viability [7]?
Answer: 113

Question: And the relative cell viability [8]?
Answer: 106

Question: `NC(=O)NO` [Hydroxyurea] was tested. Which relative cell viability [1] did it give?
Answer: 101

Question: And the relative cell viability [2]?
Answer: 109

Question: And the relative cell viability [3]?
Answer: 109

Question: And the relative cell viability [4]?
Answer: 108

Question: What about the relative cell viability [5] of the same compound?
Answer: 108

Question: And the relative cell viability [6]?
Answer: 103

Question: And the relative cell viability [7]?
Answer: 109

Question: And the relative cell viability [8]?
Answer: 110

Question: What does the source list for `CC(C)(Oc1ccc(Cl)cc1)C(=O)O` [Clofibric acid]?
Answer: relative cell viability [1]: 106; relative cell viability [2]: 105; relative cell viability [3]: 108; relative cell viability [4]: 115; relative cell viability [5]: 104; relative cell viability [6]: 106; relative cell viability [7]: 104; relative cell viability [8]: 109

Question: Which results are given for `CC(C)(Oc1ccc(CCNC(=O)c2ccc(Cl)cc2)cc1)C(=O)O` [Bezafibrate]?
Answer: relative cell viability [1]: 102; relative cell viability [2]: 98.2; relative cell viability [3]: 105; relative cell viability [4]: 107; relative cell viability [5]: 105; relative cell viability [6]: 101; relative cell viability [7]: 99.8; relative cell viability [8]: 103

Question: `COc1cc(OC)c(C(=O)CCCN2CCCC2)c(OC)c1` [Buflomedil HCl] was tested. Which relative cell viability [1] did it give?
Answer: 101

Question: And the relative cell viability [2]?
Answer: 99.7

Question: And the relative cell viability [3]?
Answer: 100

Question: What about the relative cell viability [4] of the same compound?
Answer: 114

Question: What about the relative cell viability [5] of the same compound?
Answer: 108

Question: And the relative cell viability [6]?
Answer: 103

Question: And the relative cell viability [7]?
Answer: 105

Question: And the relative cell viability [8]?
Answer: 114

Question: For `COc1ccc2[nH]c([S@@+]([O-])Cc3ncc(C)c(OC)c3C)nc2c1` [Esomeprazole magnesium], which relative cell viability [1] is on record?
Answer: 107

Question: What about the relative cell viability [2] of the same compound?
Answer: 113

Question: What about the relative cell viability [3] of the same compound?
Answer: 114

Question: And the relative cell viability [4]?
Answer: 118

Question: What about the relative cell viability [5] of the same compound?
Answer: 104

Question: What about the relative cell viability [6] of the same compound?
Answer: 114

Question: What about the relative cell viability [7] of the same compound?
Answer: 115

Question: And the relative cell viability [8]?
Answer: 119

Question: With `O=c1c(-c2ccc(O)cc2)coc2cc(O)cc(O)c12` [Genistein] as the compound, how does the relative cell viability [1] read?
Answer: 104

Question: And the relative cell viability [2]?
Answer: 106

Question: What about the relative cell viability [3] of the same compound?
Answer: 113

Question: What about the relative cell viability [4] of the same compound?
Answer: 110

Question: What about the relative cell viability [5] of the same compound?
Answer: 111

Question: What about the relative cell viability [6] of the same compound?
Answer: 104

Question: And the relative cell viability [7]?
Answer: 106

Question: What about the relative cell viability [8] of the same compound?
Answer: 111

Question: Which results are given for `CN1CCN(C2=Nc3cc(Cl)ccc3Nc3ccccc32)CC1` [Clozapine]?
Answer: relative cell viability [1]: 105; relative cell viability [2]: 104; relative cell viability [3]: 105; relative cell viability [4]: 99.9; relative cell viability [5]: 96; relative cell viability [6]: 108; relative cell viability [7]: 113; relative cell viability [8]: 102

Question: `CN1C2CCCC1CC(NC(=O)c1nn(C)c3ccccc13)C2` (stereo not given) [Granisetron HCl] was tested. Which relative cell viability [1] did it give?
Answer: 103

Question: And the relative cell viability [2]?
Answer: 102

Question: And the relative cell viability [3]?
Answer: 106

Question: What about the relative cell viability [4] of the same compound?
Answer: 101

Question: And the relative cell viability [5]?
Answer: 101

Question: What about the relative cell viability [6] of the same compound?
Answer: 102

Question: What about the relative cell viability [7] of the same compound?
Answer: 105

Question: What about the relative cell viability [8] of the same compound?
Answer: 102

Question: Which results are given for `CNC(=C[N+](=O)[O-])NCCSCc1ccc(CN(C)C)o1` [Ranitidine]?
Answer: relative cell viability [1]: 82.2; relative cell viability [2]: 102; relative cell viability [3]: 97.9; relative cell viability [4]: 106; relative cell viability [5]: 90.9; relative cell viability [6]: 105; relative cell viability [7]: 106; relative cell viability [8]: 112

Question: Which relative cell viability [1] does the source give for `O=c1cc[nH]c(=S)[nH]1` [2-Thiouracil] here?
Answer: 99.6

Question: And the relative cell viability [2]?
Answer: 105

Question: What about the relative cell viability [3] of the same compound?
Answer: 104

Question: And the relative cell viability [4]?
Answer: 104

Question: And the relative cell viability [5]?
Answer: 102

Question: What about the relative cell viability [6] of the same compound?
Answer: 103

Question: What about the relative cell viability [7] of the same compound?
Answer: 100

Question: And the relative cell viability [8]?
Answer: 114

Question: `CN(Cc1ccc(C(C)(C)C)cc1)Cc1cccc2ccccc12` [Butenafine HCl] was tested. Which relative cell viability [1] did it give?
Answer: 98.1

Question: What about the relative cell viability [2] of the same compound?
Answer: 104

Question: What about the relative cell viability [3] of the same compound?
Answer: 106

Question: And the relative cell viability [4]?
Answer: 109

Question: And the relative cell viability [5]?
Answer: 104

Question: And the relative cell viability [6]?
Answer: 100

Question: And the relative cell viability [7]?
Answer: 106

Question: What about the relative cell viability [8] of the same compound?
Answer: 110

Question: `C[N+](C)(C)CC(O)CC(=O)[O-]` (racemic) [DL-Carnitine hydrochloride] was tested. Which relative cell viability [1] did it give?
Answer: 100

Question: What about the relative cell viability [2] of the same compound?
Answer: 95.2

Question: What about the relative cell viability [3] of the same compound?
Answer: 97.2

Question: And the relative cell viability [4]?
Answer: 107

Question: What about the relative cell viability [5] of the same compound?
Answer: 104

Question: And the relative cell viability [6]?
Answer: 102

Question: And the relative cell viability [7]?
Answer: 103

Question: And the relative cell viability [8]?
Answer: 91.5

Question: Which results are given for `COc1ccccc1OCCNCC(O)COc1cccc2[nH]c3ccccc3c12` (stereo not given) [Carvedilol]?
Answer: relative cell viability [1]: 93.5; relative cell viability [2]: 110; relative cell viability [3]: 107; relative cell viability [4]: 108; relative cell viability [5]: 104; relative cell viability [6]: 105; relative cell viability [7]: 107; relative cell viability [8]: 107

Question: For `CC(C)OC(=O)C(C)(C)Oc1ccc(C(=O)c2ccc(Cl)cc2)cc1` [Fenofibrate], which relative cell viability [1] is on record?
Answer: 103

Question: What about the relative cell viability [2] of the same compound?
Answer: 105

Question: And the relative cell viability [3]?
Answer: 108

Question: And the relative cell viability [4]?
Answer: 110

Question: What about the relative cell viability [5] of the same compound?
Answer: 103

Question: And the relative cell viability [6]?
Answer: 97.9

Question: And the relative cell viability [7]?
Answer: 97.5

Question: And the relative cell viability [8]?
Answer: 112

Question: With `CCN(CC)CCNC(C(=O)OCCC(C)C)c1ccccc1` (stereo not given) [Camylofin Chlorhydrate] as the compound, how does the relative cell viability [1] read?
Answer: 108

Question: What about the relative cell viability [2] of the same compound?
Answer: 103

Question: And the relative cell viability [3]?
Answer: 106

Question: What about the relative cell viability [4] of the same compound?
Answer: 109

Question: What about the relative cell viability [5] of the same compound?
Answer: 101

Question: And the relative cell viability [6]?
Answer: 100

Question: What about the relative cell viability [7] of the same compound?
Answer: 103

Question: And the relative cell viability [8]?
Answer: 110

Question: Which results are given for `Cc1ccc(C(=O)C(C)CN2CCCCC2)cc1` (stereo not given) [Tolperisone HCl]?
Answer: relative cell viability [1]: 107; relative cell viability [2]: 107; relative cell viability [3]: 109; relative cell viability [4]: 108; relative cell viability [5]: 107; relative cell viability [6]: 114; relative cell viability [7]: 81.5; relative cell viability [8]: 111

Question: With `CN(C)CCOC(C)(c1ccccc1)c1ccccn1` (stereo not given) [Doxylamine Succinate] as the compound, how does the relative cell viability [1] read?
Answer: 111

Question: And the relative cell viability [2]?
Answer: 104

Question: And the relative cell viability [3]?
Answer: 105

Question: What about the relative cell viability [4] of the same compound?
Answer: 109

Question: What about the relative cell viability [5] of the same compound?
Answer: 107

Question: What about the relative cell viability [6] of the same compound?
Answer: 112

Question: And the relative cell viability [7]?
Answer: 117

Question: What about the relative cell viability [8] of the same compound?
Answer: 123

Question: What does the source list for `COC(=O)[C@H]1[C@H]2C[C@@H]3c4[nH]c5cc(OC)ccc5c4CCN3C[C@H]2C[C@@H](OC(=O)c2cc(OC)c(OC)c(OC)c2)[C@@H]1OC` [Reserpine]?
Answer: relative cell viability [1]: 112; relative cell viability [2]: 106; relative cell viability [3]: 107; relative cell viability [4]: 110; relative cell viability [5]: 102; relative cell viability [6]: 103; relative cell viability [7]: 103; relative cell viability [8]: 113
